In PubChem BioAssay (EPA / NIEHS):
Results filed as inconclusive are left out. Calls of active or inactive are those of the source. The calls were made as follows: active = hit-call score of the fitted dose curve at least 0.9, where 1 is the maximum; inconclusive = response in the unintended direction; inactive = score below 0.9.

Tests used:
[1] = Tanguay_ZF_120hpf_CFIN_legacy: (Legacy) Oregon State University Tanguay Lab 120 Hour Post-fertilization zebrafish Assay for Caudal Fin Malformation (AID 2283649)
In short: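 Binary brightfield scoring of caudal fin defects at 120 hpf after static, light-shielded exposure at 28C from 6 hpf. Tropical 5D embryos, chorion removed with pronase at 4 hpf, final DMSO 0.64%.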

[2] = Tanguay_ZF_120hpf_PIG_legacy: (Legacy) Oregon State University Tanguay Lab 120 Hour Post-fertilization zebrafish Assay for Pigmentation Malformation (AID 2283650)
In short: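 Dechorionated Tropical 5D wild-type embryos, one per well from 6 hpf, statically exposed at 28C in the dark until 120 hpf, 0.64% DMSO final. Pigmentation scored present/absent by brightfield microscopy; dead embryos not scored; fitted versus DMSO.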

[3] = Tanguay_ZF_120hpf_CIRC_legacy: (Legacy) Oregon State University Tanguay Lab 120 Hour Post-fertilization zebrafish Assay for Circulatory Malformation (AID 2283651)
In short: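 Using wild-type Tropical 5D zebrafish, we exposed dechorionated embryos from 6 to 120 hpf in embryo medium with 0.64% DMSO. Circulatory defects were scored as present or absent; 5uM trimethyltin chloride served as positive control.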

[4] = Tanguay_ZF_120hpf_SWIM_legacy: (Legacy) Oregon State University Tanguay Lab 120 Hour Post-fertilization zebrafish Assay for Swim Bladder Malformation (AID 2283654);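 also: swim bladder malformation in each larva scored yes or no under brightfield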
In short: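 Dechorionated wild-type Tropical 5D zebrafish embryos, one per well from 6 hpf, were statically exposed at 28C until 120 hpf in 0.64% DMSO. Swim bladder malformation scored as present/absent by brightfield microscopy; not scored in dead larvae.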

[5] = Tanguay_ZF_120hpf_TRUN_legacy: (Legacy) Oregon State University Tanguay Lab 120 Hour Post-fertilization zebrafish Assay for Truncated Body (AID 2283655)
In short: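 Binary presence/absence of truncated body is recorded at 120 hpf by brightfield, with non-mortality endpoints skipped after death. Exposure is static from 6 hpf in sealed dark plates at 28C, using dechorionated wild-type zebrafish, 0.64% DMSO.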

[6] = read-out: ABC Transporter (ABCB1), ABCB1 (gene 5243); assay: CLD_ABCB1_6hr: CellzDirect (CLD) Gene Expression Assay for ABC Transporter (ABCB1) at 6 hours (AID 2283659);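 also: hits raise ABCB1 transcript above the DMSO vehicle baseline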
In short: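 Primary human hepatocytes (two donor preparations) dosed daily for two days with chemicals at multiple concentrations, 0.2% DMSO vehicle; harvested 6 h post-dose. ABCB1 mRNA induction quantified by qNPA chemiluminescence; gain-of-signal fitted versus DMSO.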

[7] = Tanguay_ZF_120hpf_TR_legacy: (Legacy) Oregon State University Tanguay Lab 120 Hour Post-fertilization zebrafish Assay for Touch Response (AID 2283667)
In short: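 Tropical 5D wild-type zebrafish embryos statically exposed to 120 hpf at 28°C, sealed and dark-covered, 0.64% DMSO final; touch response scored as present/absent by brightfield microscopy at 120 hpf. Trimethyltin chloride 5 uM positive control; dead embryos not scored.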

[8] = Tanguay_ZF_120hpf_NC_legacy: (Legacy) Oregon State University Tanguay Lab 120 Hour Post-fertilization zebrafish Assay for Notochord and Tail Malformation (AID 2283656)
In short: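 Dechorionated 5D zebrafish, 1/well from 6 hpf; static exposure to 120 hpf, 28C, sealed, dark; final DMSO 0.64% v/v. NC scored binary (present/absent); dead embryos not scored. Fit vs DMSO baseline, gain direction.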

[9] = read-out: Broad substrate specificity ATP-binding cassette transporter ABCG2 (Homo sapiens) (UniProt Q9UNQ0); assay: CLD_ABCG2_6hr: CellzDirect (CLD) Gene Expression Assay for ABC Transporter (ABCG2) at 6 hours (AID 2283660)
In short: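 Primary human hepatocytes dosed daily with chemicals at multiple concentrations (0.2% DMSO vehicle), harvested 6 h after dosing. ABCG2 mRNA induction read by quantitative nuclease protection assay (qNPA) chemiluminescence; gain of signal fitted against DMSO baseline.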

[10] = read-out: xenobiotic metabolism (CYP1A1), CYP1A1 (gene 1543); assay: CLD_CYP1A1_6hr: CellzDirect (CLD) Gene Expression Assay for xenobiotic metabolism (CYP1A1) at 6 hours (AID 2283661);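 as to AC50: potency for transcript induction above DMSO vehicle baseline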
In short: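 Primary human hepatocytes from two donors, compound versus 0.2% DMSO vehicle. CYP1A1 mRNA measured 6 h after dosing by quantitative nuclease protection assay with chemiluminescent read-out; induction fitted relative to DMSO, cytotoxicity flagged by microscopy.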

[11] = tested on: Thyroperoxidase (TPO), gene 54314; assay: CCTE_Simmons_AUR_rTPO: CCTE's Amplex UltraRed Assay for Thyroperoxidase (TPO) Inhibition, Simmons Lab (AID 2283662);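 also: potency for loss of signal meaning inhibition of peroxidase activity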
In short: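 Rat thyroid microsomal TPO + 25 uM AUR in 200 mM K phosphate; cpd 5 nM–87.5 uM [final], 8 conc, 0.5% DMSO; 300 uM H2O2 starts rxn; 37C dark 30 min; endpoint FI 544/590 nm; n=3.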

[12] = CLD_ACTIN_24hr: CellzDirect (CLD) Gene Expression Assay for Baseline Control (Actin) at 24 hours (AID 2283670)
In short: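 Primary human hepatocytes dosed over multiple concentrations with 0.2% DMSO vehicle; actin mRNA measured at 24 h by qNPA chemiluminescence. Background control endpoint, fitted as gain of signal versus DMSO.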

[13] = read-out: alkyl and aryl transferase (GSTA2), GSTA2 (gene 2939); assay: CLD_GSTA2_6hr: CellzDirect (CLD) Gene Expression Assay for alkyl and aryl transferase (GSTA2) at 6 hours (AID 2283666)
In short: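 Primary human hepatocytes from two donor preparations were dosed daily with fresh compound at multiple concentrations, 0.2% DMSO vehicle. GSTA2 mRNA was measured at 6 hours by qNPA chemiluminescence; induction fitted relative to DMSO, with cytotoxicity flagged morphologically.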

[14] = read-out: sulfotransferase (SULT2A), SULT2A1 (gene 6822); assay: CLD_SULT2A_6hr: CellzDirect (CLD) Gene Expression Assay for sulfotransferase (SULT2A) at 6 hours (AID 2283669);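 also: hits raise transcript level above the DMSO vehicle baseline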
In short: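 Primary human hepatocytes from two donor preparations were dosed daily with chemicals or 0.2% DMSO and harvested at 6 h. Transcript induction read by qNPA chemiluminescence, fitted for gain of signal relative to DMSO; morphology-based cytotoxicity annotated.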

Chain of Broad substrate specificity ATP-binding cassette transporter ABCG2 (Homo sapiens) (Q9UNQ0 whole entry, looked up): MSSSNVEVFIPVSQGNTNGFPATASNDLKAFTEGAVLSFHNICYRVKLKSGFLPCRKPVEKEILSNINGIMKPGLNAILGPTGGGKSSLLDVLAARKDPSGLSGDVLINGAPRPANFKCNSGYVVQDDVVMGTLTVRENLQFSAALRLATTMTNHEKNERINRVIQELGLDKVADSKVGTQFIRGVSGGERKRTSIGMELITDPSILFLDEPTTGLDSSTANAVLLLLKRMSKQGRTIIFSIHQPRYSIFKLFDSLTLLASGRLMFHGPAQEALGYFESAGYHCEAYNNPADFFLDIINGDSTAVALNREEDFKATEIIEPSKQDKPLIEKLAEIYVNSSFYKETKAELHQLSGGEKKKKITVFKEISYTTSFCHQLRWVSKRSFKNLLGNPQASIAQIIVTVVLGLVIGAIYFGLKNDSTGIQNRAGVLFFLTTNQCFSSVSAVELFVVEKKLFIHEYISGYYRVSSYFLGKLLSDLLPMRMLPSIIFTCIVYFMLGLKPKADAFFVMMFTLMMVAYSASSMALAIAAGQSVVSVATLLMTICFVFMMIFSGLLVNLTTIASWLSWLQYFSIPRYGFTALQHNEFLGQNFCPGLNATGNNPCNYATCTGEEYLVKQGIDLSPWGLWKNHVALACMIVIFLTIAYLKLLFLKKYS

Row | Compound | outcome [1] | outcome [2] | outcome [3] | outcome [4] | outcome [5] | outcome [6] | outcome [7] | outcome [8] | outcome [9] | outcome [10] | AC50 [11] | outcome [12] | AC50 [10] | outcome [13] | outcome [14] | AC50 [1]
1 | COCC(=O)N(c1c(C)cccc1C)C(C)C(=O)OC (stereo not given) | inactive | inactive | inactive | inactive | inactive | inactive | inactive |  |  |  |  |  |  |  |  | 
2 | COC(=O)NS(=O)(=O)c1ccc(N)cc1 | inactive | inactive |  | inactive | inactive | inactive | inactive | inactive | inactive | inactive | 20.2 µM (active) |  |  |  |  | 
3 | CCSC(=O)N1CCCCCC1 | inactive | inactive | inactive | inactive | inactive | inactive |  |  |  |  |  | inactive |  |  |  | 
4 | Cc1nc(N(C)C)nc(OC(=O)N(C)C)c1C | inactive | inactive | inactive | inactive | inactive | inactive | inactive |  | inactive |  |  |  | 4.32 µM (active) |  |  | 
5 | CN/C(=N\[N+](=O)[O-])NCc1cnc(Cl)s1 | inactive |  | inactive | inactive | inactive |  | inactive | inactive |  |  |  |  |  |  |  | 
6 | CCCN(CC)CC1COC2(CCC(C(C)(C)C)CC2)O1 (stereo not given) | inactive | inactive | inactive | inactive | inactive | inactive |  |  | inactive |  |  | inactive |  | inactive | inactive | 
7 | O=C1C2CC=CCC2C(=O)N1SC(Cl)(Cl)Cl (stereo not given) | inactive | inactive | inactive | inactive | inactive | inactive | inactive |  | inactive |  |  | inactive |  |  |  | 
8 | Nc1c(Cl)c(F)nc(OCC(=O)O)c1Cl | inactive | inactive | inactive |  | inactive | inactive | inactive | inactive | inactive | inactive |  | inactive |  |  |  | 
9 | CO/N=C(/C1=NOCCO1)c1ccccc1Oc1ncnc(Oc2ccccc2Cl)c1F |  |  | inactive |  |  | inactive | inactive | inactive | inactive |  |  | inactive |  |  |  | 6.85 µM (active)
10 | O=P(O)(O)CCCl | inactive | inactive | inactive | inactive | inactive |  | inactive | inactive |  |  | 18.2 µM (active) | inactive |  |  | inactive | 
